TDP1 cell noCPT = qHTS for Inhibitors of human tyrosyl-DNA phosphodiesterase 1 (TDP1): qHTS in cells in absence of CPT; DT40 Tdp1-/- hTDP1 cells, no CPT, ATP luminescence, 48 h; Potency, µM (highest dose often 46.2 µM), usual class: inhibitors; actives 15% (n = 420,000); note: nearly all actives have a fitted effect of over 55% in size
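Chicken DT40 Tdp1-/- cells complemented with human TDP1, screened without camptothecin (DMSO vehicle only), 400 cells/well. Compounds pin-transferred, cells incubated at 37 °C for at least 48 hr. Growth read as ATP-dependent luminescence (CellTiter-Glo, 30 min at RT).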
IL1B secr inh = blocks inflammasome-driven IL-1 beta release. actives 4.7% (n = 360,000). AID 743279. THP-1 LPS/ATP IL-1B secretion, AlphaLISA, 16 h; active compounds read low. activity change, % at 57.5 µM; in the data active = activity change below about -50%; inconclusive = mostly about -30% to -49%
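THP-1 cells pretreated 1 hr with compounds (up to 57.5 uM final), then stimulated with LPS (250 ng/mL final) plus ATP (1.25 mM final); secreted IL-1B measured by AlphaLISA after 16 hr, decreased signal indicating inhibition.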
12-LOX inh = blocks human arachidonate 12S-lipoxygenase | actives 1.1% (n = 580,000) | AID 1671190 | P18054 | purified 12hLO, xylenol orange hydroperoxide absorbance | Potency, µM (highest dose often 108 µM), hits mostly inhibitors
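Purified human 12hLO (150 nM final) in 25 mM Hepes, 0.01% Triton X-100, pH 7.0 was preincubated 15 min at room temperature with compound. Then 40 uM arachidonic acid was added, 30 min. Hydroperoxide was read by Fe-XO absorbance ratio 573/405 nm.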
HT1080 IDH1KD tx = toxicity to HT-1080 IDH1 knockdown cells (counter line); HT-1080 IDH1 knockdown viability, ATP luminescence, 48 h; Potency, µM (highest dose often 46.1 µM), usual class: cytotoxic; actives 2% (n = 360,000); AID 686971
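Cytotoxicity counter-line: IDH1KD HT-1080, 48 h, CellTiter-Glo. Curves classed by r2, magnitude and activity.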
TDP1 cell CPT = DT40-hTDP1 cell growth loss with CPT. chicken DT40 Tdp1-/-;hTDP1 cells + 20 nM CPT, ATP luminescence, 48 h. Potency, µM (highest dose often 46.2 µM), actives largely listed as inhibitors. actives 12% (n = 420,000). AID 686979; note: nearly all actives have a fitted effect of over 55% in size
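Chicken DT40 Tdp1-/- cells complemented with human TDP1, 400 cells/well, exposed to compounds plus 20 nM camptothecin for at least 48 h at 37 C; viability read as ATP content by CellTiter-Glo luminescence.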
HT1080NT lethal = kills 2HG-producing HT-1080-NT fibrosarcoma cells; HT-1080-NT fibrosarcoma viability, CellTiter-Glo ATP luminescence, 48 h; Potency, µM (series often up to 46.1 µM), actives largely listed as cytotoxic; actives 1.6% (n = 360,000);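 note: NT is the 2HG producing partner of a matched IDH1 knockdown line; nearly all actives have a fitted effect of over 55% in size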
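Fibrosarcoma NT cells, 750 per well in 5% FBS RPMI, were exposed to compound for 48 hours. Viability: CellTiter-Glo luminescence.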
A number is an active result; – = inactive; ? = inconclusive; · = no result shown; [ ] = another dose, or the depositor's remark. Only a selection was taken, and hits are over-represented in it overall. Unless noted, calls come from the whole dose curve; as a rule, active = well fitted curve in the direction sought with a large enough effect; inconclusive = small, poorly fitted or top-dose-only effect, or another doubt; inactive = no such curve, though single readings can be large; an effect the other way counts as inactive or inconclusive.

SMILES | TDP1 cell noCPT | IL1B secr inh | 12-LOX inh | HT1080 IDH1KD tx | TDP1 cell CPT | HT1080NT lethal
COc1ccc(C(=O)NC2CCc3n[nH]c(=O)n3CC2)c(OC)n1 (stereo unspecified) | · | · | – | · | · | ·
Cc1ccccc1NC(=O)CCc1ncc(-c2c(F)cccc2F)o1 | · | · | – | · | · | ·
Cc1nn(Cc2c(Cl)cccc2Cl)c(C)c1NC(=O)c1cc(C(C)C)on1 | 21µM | – | – | 23µM | 18µM | ?
CCOc1ccccc1NC(=S)N1CCN(c2nc(-c3cccc(OC)c3)cs2)CC1 | ? | – | – | – | – | –
C/C(=N\NC1=NCCN1)c1ccc(N)c([N+](=O)[O-])c1 | ? | – | – | – | – | –
Cc1ccc(-c2c(C(=O)N/N=C/c3sccc3C)nnn2-c2nonc2N)cc1 | ? | ? | – | – | – | –
O=C(c1ccccc1)N1CCN(CC#Cc2ccccc2)CC1 | – | – | – | – | – | –
COC(=O)[C@@]12CCCCN1[C@H](c1ccc(-c3ccccc3)cc1)[C@H]1C(=O)N(C)C(=O)[C@H]12 | ? | – | – | – | ? | –
CCOC(=O)C1CCCN(C(=O)c2cc(CN3C(=O)c4ccccc4C3=O)ccc2OC)C1 (stereo unspecified) | ? | – | – | – | – | –
CCS(=O)(=O)Nc1cccc(-c2ccc3nnc(-c4cccnc4)n3n2)c1 | ? | -53.7 | – | – | 20.6µM | –
O=C(CSc1nnc(-c2ccco2)o1)N1c2ccccc2CCc2ccccc21 | 23µM | -62 | – | – | ? | –
COc1cccc(-c2ccc3ncnc(NCc4ccc5c(c4)OCO5)c3c2)c1 | · | · | – | · | · | ·
Cc1ccccc1-c1nc(C#N)c(NCCCN2CCOCC2)o1 | · | · | – | · | · | ·
CCc1nc(N2CCCCC2C)c2oc3ccccc3c2n1 (stereo unspecified) | 26µM | – | ? | ? | 29µM | ?
C[C@@H]1CCCCO[C@H](CN(C)Cc2ccc(C(F)(F)F)cc2)[C@H](C)CN([C@@H](C)CO)C(=O)c2cc(NC(=O)Cc3ccccc3)ccc2O1 | 14.6µM | – | – | 18.4µM | 11.6µM | 16.4µM
CC1=C[C@@H](CN2CCC(C(N)=O)CC2)[C@H](C(C)C)C[C@H]1Cc1nnc(-c2ccc(C)cc2)o1 | · | · | – | · | · | ·
COc1ccc(-c2cc(C(=O)NCc3ccc(F)cc3)c3ccccc3n2)c(OC)c1 | · | · | 16µM | · | · | ·
CC(C)(C)NC(=O)C(c1ccc(C#N)cc1)n1c(=O)c(-c2ccccc2)nc2ccccc21 (stereo unspecified) | ? | – | – | – | ? | –
CCOC(=O)N1CCC(NC(=O)C2CCCN(Cc3nc(-c4cccc(C)c4)oc3C)C2)CC1 (stereo unspecified) | 2.6µM | – | – | ? | 5.8µM | ?
O=C(OCc1cc(=O)n2nc(C3CCCCC3)sc2n1)c1ccc(F)cc1 | – | · | – | · | – | ·
Cn1nnc2c(N3CCN(Cc4ccccc4)CC3)ncnc21 | 15.8µM | · | · | – | ? | –
N/C(Cc1nc(-c2ccc(F)cc2)cs1)=N\O | – | -54 | – | – | – | –
COc1ccccc1CN1CCC2(CC1)CCN(S(C)(=O)=O)CC2 | – | · | – | · | – | ·
CCC1CCCCN1CCCNC(=O)c1ccc2c(c1)N(Cc1ccccc1)C(=O)c1ccccc1S2(=O)=O (stereo unspecified) | ? | · | – | · | ? | ·
CCOC(=O)c1c(C)[nH]c(C)c1C(=O)COC(=O)c1ccc(S(=O)(=O)N(CC)CC)cc1 | – | – | – | – | – | –[9.24 µM]
SMILES | TDP1 cell noCPT | IL1B secr inh | 12-LOX inh | HT1080 IDH1KD tx | TDP1 cell CPT | HT1080NT lethal
CCOc1ccc(NC(=O)c2oc3ccccc3c2NC(=O)C(C)Oc2ccccc2)cc1 (stereo unspecified) | 21µM | · | – | · | ? | ·
O=C(Nc1ccc(F)c(Cl)c1)c1cc(C2CCCCN2C(=O)CCc2ccccc2)on1 (stereo unspecified) | ? | – | – | – | 14.6µM | –
Cn1c(=O)n(C)c2cc(N3CCOCC3)c(NS(=O)(=O)c3ccc(C(C)(C)C)cc3)cc21 | 4.1µM | · | – | · | 7.3µM | ·
O=C1CCCc2nc(N3CCN(C(c4ccccc4)c4ccccc4)CC3)ncc21 | 21µM | – | – | – | 16µM | –
COc1ccccc1NCC(=O)NC(C)(C#N)C(C)C (stereo unspecified) | · | · | – | · | · | ·
Cc1ccc(-c2nc3ccccc3[nH]2)cc1NC(=O)COc1ccccc1[N+](=O)[O-] | ? | · | – | · | 15µM | ·

Assay outcomes from PubChem.
